12-LOX inh: Primary qHTS assay for inhibitors of human arachidonate 12S-lipoxygenase (ALOX12): Round 2. Potency, µM (doses to about 108 µM), for inactives: at the highest dose activity change, negative = inhibition, hits mostly inhibitors. hit rate 1.1% among 580,000. purified 12hLO, xylenol orange hydroperoxide absorbance
Target sequence (P18054 whole entry, looked up): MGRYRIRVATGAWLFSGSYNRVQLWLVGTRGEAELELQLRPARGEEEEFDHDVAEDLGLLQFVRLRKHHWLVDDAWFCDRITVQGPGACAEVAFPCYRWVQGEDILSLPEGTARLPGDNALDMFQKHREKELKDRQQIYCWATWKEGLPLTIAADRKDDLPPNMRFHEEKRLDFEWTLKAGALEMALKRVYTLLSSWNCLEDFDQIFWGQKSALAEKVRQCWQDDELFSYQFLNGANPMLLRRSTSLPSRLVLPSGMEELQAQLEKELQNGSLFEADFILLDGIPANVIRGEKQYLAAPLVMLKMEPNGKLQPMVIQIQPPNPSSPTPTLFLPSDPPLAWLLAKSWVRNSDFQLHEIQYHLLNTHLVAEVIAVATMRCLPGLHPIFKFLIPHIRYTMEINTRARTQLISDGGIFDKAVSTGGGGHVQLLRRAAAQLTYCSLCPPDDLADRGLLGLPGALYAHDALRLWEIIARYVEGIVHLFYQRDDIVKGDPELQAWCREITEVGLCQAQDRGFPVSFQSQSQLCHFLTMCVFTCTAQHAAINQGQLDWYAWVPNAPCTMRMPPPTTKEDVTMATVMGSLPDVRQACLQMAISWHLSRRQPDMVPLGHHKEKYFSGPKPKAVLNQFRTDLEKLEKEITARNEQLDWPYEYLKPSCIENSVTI
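Hydroperoxide product was detected by ferrous iron/xylenol orange as the 573 to 405 nm absorbance ratio. Arachidonic acid at 40 uM (final) was turned over for 30 min at room temperature by 150 nM human 12hLO, pH 7.0 Hepes buffer, after 15 min compound preincubation.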
VP16 counter: VP16 counterscreen qHTS for inhibitors of ROR gamma transcriptional activity | Drosophila S2 Gal4-VP16 UAS-luciferase, luminescence, 20 h | Potency, µM (titrated, usually from 53.6 µM), without a hit: at the top dose activity, negative = inhibition, usual class: inhibitors | hit rate 3.5% among 310,000;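 also: Gal4-VP16 expression switched on by copper sulfate through the metallothionein promoter; nearly all actives have a fitted effect of over 50% in size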
DT40 TDP1 CPT: qHTS for Inhibitors of human tyrosyl-DNA phosphodiesterase 1 (TDP1): qHTS in cells in presence of CPT; Potency, µM (titrated, usually from 46.2 µM), for inactives: at the top dose activity change, negative = growth inhibition, most hits filed as inhibitors; hit rate 12% among 420,000; chicken DT40 Tdp1-/-;hTDP1 cells + 20 nM CPT, ATP luminescence, 48 h; AID 686979, 2013; also: nearly all actives have a fitted effect of over 55% in size
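Chicken DT40 Tdp1-/- cells stably complemented with human TDP1 were seeded at 400 cells/well in medium containing 20 nM camptothecin, exposed to pin-transferred compounds, and grown at 37 °C for at least 48 hr. Viability was read as ATP luminescence.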
RORgamma inh: qHTS for inhibitors of ROR gamma transcriptional activity. Nuclear receptor ROR-gamma (Mus musculus), P51450. Drosophila S2 Gal4-RORgamma UAS-luciferase reporter, 20 h. Potency, µM (highest dose often 53.6 µM), without a hit: top-dose activity change, negative = inhibition, actives largely listed as inhibitors. hit rate 5.4% among 310,000; also: nearly all actives have a fitted effect of over 60% in size
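Using a luciferase readout, inhibitors were identified by reduced reporter activity in Drosophila cells coexpressing a copper-inducible Gal4–ROR gamma fusion and UAS-driven Photinus luciferase, incubated 20 hr after 700 uM copper sulfate.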
ELG1 DNA repair: qHTS screen for small molecules that inhibit ELG1-dependent DNA repair in human embryonic kidney (HEK293T) cells expressing luciferase-tagged ELG1. HEK293T ELG1-luciferase reporter, luminescence, 16 h; DNA damage induced by 5-fluorouridine. Potency, µM (top dose mostly 46.1 µM), for inactives: at the top dose activity change, negative = inhibition, most hits filed as inhibitors. hit rate 2.3% among 330,000. AID 504467, 2011; also: nearly all actives have a fitted effect of over 55% in size
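Quantitative HTS, concentration-response format. 2,000 cells/well co-treated with 5-fluorouridine and compound, 16 hr in 5% CO2 at 37 °C; ONE-Glo luminescence read after 30 min.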
DT40 TDP1 no CPT: qHTS for Inhibitors of human tyrosyl-DNA phosphodiesterase 1 (TDP1): qHTS in cells in absence of CPT; DT40 Tdp1-/- hTDP1 cells, no CPT, ATP luminescence, 48 h; Potency, µM (series often up to 46.2 µM), for the others: top-dose activity change, negative = growth inhibition, usual class: inhibitors; hit rate 15% among 420,000; AID 686978, 2013; also: nearly all actives have a fitted effect of over 55% in size
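A cellular qHTS used chicken DT40 cells lacking endogenous Tdp1 but carrying stably transfected human TDP1. Compounds were applied without camptothecin, and cell growth kinetics were judged by ATP-dependent luminescence after ≥48 hr.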
* = called active by the depositor; ! = a repeat was not active; [ ] = another dose, or the depositor's remark. Most compounds without a hit are left out; they make up all but 15% or so of the library. Calls follow the shape of the dose curve; as a rule, active = well fitted curve in the direction sought with a large enough effect; inconclusive = small, poorly fitted or top-dose-only effect, or another doubt; inactive = no such curve, though single readings can be large; an effect the other way counts as inactive or inconclusive. % is scaled to controls: 0 for no effect and ±100 for the full control effect; potency is read from the fitted curve at half-maximal effect.

CC(Sc1nc(-c2cccs2)nc2ccccc12)C(=O)NC(C)(C)C (stereo not given) was read as 12-LOX inh 5%.
Cc1ccc(-c2[nH]c(-c3ccc(Cl)cc3)nc2SCC(=O)NCC2CCCO2)cc1 (stereo not given) was read as 12-LOX inh 12%[57.4 µM], VP16 counter inconclusive, DT40 TDP1 CPT inconclusive, RORgamma inh inconclusive, ELG1 DNA repair inconclusive and DT40 TDP1 no CPT 4.1µM*.
For COc1ccc(CNC(=O)c2oc3c(c2C)-c2nn(Cc4ccccc4Cl)cc2CC3)cc1 the results were 12-LOX inh inconclusive, DT40 TDP1 CPT inconclusive and DT40 TDP1 no CPT 23µM*.
Screening O=C(Nc1cccc(Cl)c1)c1ccc(Cn2c(=O)c3cccn3c3cccnc32)cc1 returned 12-LOX inh 20%.
Screening O=C(Nc1nc(-c2ccccn2)cs1)C1CC1 returned 12-LOX inh 22%, VP16 counter inconclusive, DT40 TDP1 CPT 23µM*, RORgamma inh 16µM*, ELG1 DNA repair inconclusive and DT40 TDP1 no CPT 18µM*.
`COc1ccc(-c2csc3ncnc(Nc4cc(OC)cc(OC)c4)c23)cc1` gave 12-LOX inh -19%, DT40 TDP1 CPT inconclusive and DT40 TDP1 no CPT 16µM*.
`COc1ccc(-c2nc(-c3ccccc3)nc3c2CN(C(=O)Cc2ccccn2)CC3)cc1` gave 12-LOX inh -5%.
Fc1ccc(-c2nnc(SCc3ncc(-c4ccccc4)o3)n2CC2CCCO2)cc1 (stereo not given) was read as 12-LOX inh inconclusive, VP16 counter 1%, DT40 TDP1 CPT -15%, RORgamma inh -2%, ELG1 DNA repair -2% and DT40 TDP1 no CPT inconclusive.
Screening Cc1[nH]c2ccccc2c1C(=O)CN1C(=O)CC2(CCCCC2)C1=O returned 12-LOX inh -4%.
For CCCCc1cc(=O)oc2cc(C)c3c(C)coc3c12 the results were 12-LOX inh -29%, DT40 TDP1 CPT 15µM* and DT40 TDP1 no CPT inconclusive.
`CCOC(=O)Cn1c(=O)c2c(nc(N3CCCCC3)n2Cc2ccccc2)n(C)c1=O` gave 12-LOX inh 0%, VP16 counter -1%, DT40 TDP1 CPT 21µM*, RORgamma inh 37%, ELG1 DNA repair inconclusive and DT40 TDP1 no CPT 15µM*.
O=C(O)c1cccc([S+](=O)([O-])N2CC(CNC(=O)c3ccccc3)C3(CN(c4ccccc4)C3)C2)c1 (stereo not given) was read as 12-LOX inh 9%.
`COc1ccc(NC(=O)C(c2ccc(C#N)cc2)n2c(=O)c(-c3ccco3)nc3ccccc32)cc1` (stereo not given) gave 12-LOX inh inconclusive, DT40 TDP1 CPT -18% and DT40 TDP1 no CPT -28%.
For COc1ccc(CN2C[C@H]3CN(Cc4ccc([N+](=O)[O-])cc4)CCN3C2=O)cc1 the results were 12-LOX inh -1%[176 µM].
For Cc1[nH]nc2c1C(c1ccc(-c3ccccc3C#N)o1)C(C#N)=C(N)O2 (stereo not given) the results were VP16 counter inconclusive, DT40 TDP1 CPT 29µM*, RORgamma inh 8.9µM*, ELG1 DNA repair -13% and DT40 TDP1 no CPT 21µM*.
CC(C)(C)c1cc(CSc2nc3ccccc3s2)cc(C(C)(C)C)c1O was read as 12-LOX inh 0%.
CN(Cc1cccc(Cl)c1Cl)C(=O)CCN=C1NS(=O)(=O)c2ccccc21 was read as 12-LOX inh 7%.
Screening CCOC(=O)c1c(NC(=O)c2ccc(N3C(=O)[C@@H]4[C@H](C3=O)[C@H]3C=C[C@@H]4C3)cc2)sc2c1CC(C)CC2 (stereo not given in full) returned 12-LOX inh -13%, VP16 counter -15%, DT40 TDP1 CPT -45%, RORgamma inh 7%, ELG1 DNA repair -8% and DT40 TDP1 no CPT 1.2µM*.
Screening COc1ccc(CCNC(=O)CCN2C(=O)c3cccc4cccc(c34)C2=O)cc1OC returned 12-LOX inh -4%, VP16 counter -1%, DT40 TDP1 CPT inconclusive, RORgamma inh 7%, ELG1 DNA repair 3% and DT40 TDP1 no CPT 10%.
For CN(C)Cc1c(C(=O)N/N=C/c2cccc(OCc3ccc(F)cc3)c2)nnn1-c1nonc1N the results were 12-LOX inh 16%, VP16 counter 6%, DT40 TDP1 CPT -2%, RORgamma inh 27%, ELG1 DNA repair inconclusive and DT40 TDP1 no CPT -11%.
For CCOc1cccc2sc(=NC(=O)c3ccc(S(=O)(=O)N4CCOCC4)cc3)n(C)c12 the results were 12-LOX inh 3%, VP16 counter -7%, DT40 TDP1 CPT 15µM*!, RORgamma inh 1%, ELG1 DNA repair 1% and DT40 TDP1 no CPT 21µM*!.
COc1ccc(-c2ccc(NS(=O)(=O)c3cccc(C)c3)cc2)nn1 was read as 12-LOX inh -19%, DT40 TDP1 CPT inconclusive and DT40 TDP1 no CPT 29µM*.
Cc1ccc(C)c(N2CCN(C3CCCCC3NS(=O)(=O)c3ccccc3)CC2)c1 (stereo not given) was read as VP16 counter -3%, DT40 TDP1 CPT 7.3µM*, RORgamma inh 4%, ELG1 DNA repair -29% and DT40 TDP1 no CPT 4.6µM*.
For COc1ccc(-c2noc(-c3cccn3CC(=O)N(C)c3ccc(F)cc3)n2)cc1F the results were 12-LOX inh 15%.
For Nc1c(C(=O)N2CCOCC2)sc2nc3c(cc12)CCC3 the results were 12-LOX inh -19%, VP16 counter inconclusive, DT40 TDP1 CPT -5%, RORgamma inh inconclusive, ELG1 DNA repair inconclusive and DT40 TDP1 no CPT 25%.
For CCOC(=O)N1CCN(S(=O)(=O)c2ccc3c4c(cccc24)C(=O)N3)CC1 the results were 12-LOX inh 0%, VP16 counter -20%, DT40 TDP1 CPT -3%, RORgamma inh -19%, ELG1 DNA repair 4% and DT40 TDP1 no CPT -20%.
For COc1ccccc1C(=O)NCc1ccc(-c2nc3ncccc3o2)cc1 the results were 12-LOX inh -27%.
Screening CCCN1C(=O)c2cc(C(=O)Nc3ccc(OC)cc3OC)ccc2C1Nc1ccc(OC)cc1OC (stereo not given) returned 12-LOX inh -1%, VP16 counter -10%, DT40 TDP1 CPT 23µM*, RORgamma inh -5%, ELG1 DNA repair inconclusive and DT40 TDP1 no CPT inconclusive.

High-throughput results as filed in PubChem.
